The list is not random: actives were taken first. Their share in the collection is about 19%.
CHX counter = counter-screen for Shiga toxin inhibitors: cycloheximide protein synthesis inhibition; cell reporter, cycloheximide protein synthesis inhibition counterscreen; max response, %; actives 12% (n = 300,000); AID 2314; in the data active = max response mostly above about 13%, no sharp cut-off; inactive = mostly below about 14%; note: read at 38.3 µM for the half of the compounds with a filed dose
Pf growth 96h = inhibits malaria parasite growth, 96 h; P. falciparum luciferase reporter growth, 96 h; Potency, µM (titrated, usually from 28.7 µM), hits mostly inhibitors; actives 6.9% (n = 320,000)
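96 h incubation, 37 C, 5% CO2, of luciferase-reporter P. falciparum-infected RBCs (2% hematocrit, 0.05% parasitemia final) with test compounds; endpoint luminescence.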
AMA1-RON2 inh = AMA1-RON2 (P. falciparum) interaction inhibition | AlphaScreen AMA1-biotinylated RON2 peptide binding | Potency, µM (series often up to 58.2 µM), most hits filed as inhibitors | actives 0.2% (n = 360,000) | AID 720542; note: nearly all actives have a fitted effect of over 45% in size
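AMA1 (3D7) with his tag at 25 nM final met compounds first, then biotinylated RON2 peptide at 25 nM; detection used donor plus acceptor beads, 10 µg/mL apiece, read by AlphaScreen after 30 min at room temperature.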
Shiga toxin inh = inhibitors of Shiga toxin in Vero cells | Vero cells, Shiga toxin protein synthesis inhibition reporter | inhibition, % at 38.7 µM | actives 9.2% (n = 290,000); in the data active = inhibition mostly above about 28%, no sharp cut-off; inactive = mostly below about 43%
Pf growth 48h = P. falciparum growth inhibition at 48 hours (one generation); P. falciparum luciferase growth in erythrocytes, 48 h; Potency, µM (highest dose often 28.7 µM), hits mostly inhibitors; actives 5.9% (n = 310,000)
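Firefly luciferase activity from engineered P. falciparum reports growth; inhibitors lower the luminescent signal. Cultures contained 2% hematocrit erythrocytes at 0.1% final parasitemia.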
SARS PLP yeast = blocks SARS-CoV papain-like protease in a yeast assay; S. cerevisiae expressing SARS-CoV PLpro, growth rescue; Potency, µM (highest dose often 32.9 µM), usual class: activators; actives 0.19% (n = 330,000); AID 485353; calls by dose curve; note: nearly all actives have a fitted effect of over 55% in size
A number is an active result; . = inactive; ? = inconclusive; / = not tested or not shown; + = active, no number; ! = a repeat was not active; [ ] = remark or other dose. Unless noted, calls come from the whole dose curve; as a rule, active = well fitted curve in the direction sought with a large enough effect; inconclusive = small, poorly fitted or top-dose-only effect, or another doubt; inactive = no such curve, though single readings can be large; an effect the other way counts as inactive or inconclusive.

SMILES	CHX counter	Pf growth 96h	AMA1-RON2 inh	Shiga toxin inh	Pf growth 48h	SARS PLP yeast
O=C(c1ccccc1Cl)c1c(O)c2ccccc2oc1=O	/	/	.	/	/	/
Cc1c(C(=O)N/N=C/c2cccc(O)c2)nnn1-c1nonc1N	.	13µM	.	.	?	.
Clc1cnc(N/N=C/c2cccs2)c(Cl)c1	36	?	.	128	.	?
O=C(Cc1ccc(Cl)cc1)NCCc1c[nH]c2ccccc12	/	/	.	/	/	/
Nc1nonc1-n1nnc(C(=O)N/N=C/c2ccc(F)cc2)c1-c1ccc2c(c1)OCO2	.	0.066µM	.	.	0.12µM	.
c1ccc(CCCCc2ccccn2)cc1	/	/	.	/	/	/
C/C(=N\NC(=O)c1nnn(-c2nonc2N)c1CN1CCC(C)CC1)c1ccc(Br)cc1	/	/	.	/	/	/
O=C(NN/C(=N/S(=O)(=O)c1ccc(Cl)cc1)c1ccccc1)c1cccc(Cl)c1	31	.	.	81	.	.
Cc1ccc([C@@H]2CC=C(C(=O)O)CN2S(=O)(=O)c2ccc(C)cc2)cc1	/	.	?	/	.	.
COC(=O)C1=C(c2cccc(OCc3ccccc3)c2)C[C@@H]2CC[C@H]1N2C(=O)NCc1ccc(Cl)cc1	/	?	.	/	8.28µM	.
COc1ccc(C)cc1NC(=O)C(Sc1nnnn1C)c1ccccc1 (stereo not drawn)	.	.	.	.	.	.
CN(C)NC(=O)c1ccc([N+](=O)[O-])s1	.	12µM	.	.	10µM	.
CCN1CCc2c(OCC(=O)N3CCCCC3)cccc2C1=O	.	.	.	.	.	.
CCOC(=O)Cc1csc(NC(=O)c2sc3nc4c(C)cc(C)cc4cc3c2N)n1	19.6	?	.	.	?	.
Cn1c(NCCCN2CCOCC2)nc2c1c(=O)n(Cc1ccc(Cl)cc1)c(=O)n2C	.	.[5.75 µM]	.	.	?	.
c1ccc(Cc2nnc3sc(-c4ccc5c(c4)OCCO5)nn23)cc1	36.0	.	.	.	/	.
CCCn1c(=O)c2[nH]c(-c3ccc(OCC(=O)Nc4ccc(C#N)cc4)cc3)nc2n(CCC)c1=O	/	.	.	/	.	/
CCOC(=O)c1ccc(CNCc2ccc(Br)cc2)cc1	.	.	?	.	.	.
CCn1ccnc1CNC(=O)c1ccc2oc(C(C)C)nc2c1	.	.	.	.	.	.
O=C1c2nc3cc(-c4ccccc4)[nH]n3c(=O)c2CN1Cc1ccccc1	.	.	.	.	.	.
CC(NC(=O)c1cc(COc2cccc(C(F)(F)F)c2)on1)c1nccs1 (stereo not drawn)	43	.	.	57	.	.
O=C(OC(C(=O)NCc1ccccc1)c1ccccc1F)c1ccco1 (stereo not drawn)	.	.	.	.	.	.
COc1ccc(CCNC(=O)CN(c2cc(OC)ccc2OC)S(=O)(=O)c2ccccc2)cc1	.	.	.	.	9.28µM	.
Cc1ccc(C(=O)C(C)CN2CCCCC2)cc1 (stereo not drawn)	/	13µM	/	/	13µM	/
CN(c1ccc(C(=O)Nc2nccs2)cc1)S(=O)(=O)c1ccccc1	38	.	.	57	?	.
SMILES	CHX counter	Pf growth 96h	AMA1-RON2 inh	Shiga toxin inh	Pf growth 48h	SARS PLP yeast
Cc1ccc(C(=O)N(c2ccccc2)C2CC(C)N(C(=O)c3ccco3)c3ccccc32)cc1 (stereo not drawn)	18	/	.	.	10µM	.
CCC(C)Nc1nc(-c2c[nH]c3ccccc23)cs1 (stereo not drawn)	30.7	?	.	.	8.28µM	.
COc1ccc(CN2CCN(Cc3ccc(Br)cc3)CC2)c(OC)c1OC	.	.	?	.	.	.
CSc1ncccc1C(=O)OCC(=O)NCc1ccc2c(c1)OCO2	.	.	.	.	.	.
CCOC(=O)c1ccc(NC(=O)CSc2nc(C)cc(=O)[nH]2)cc1	.	.	.	.	.	.
O=C(c1cc2c(=O)n3ccccc3nc2s1)N1CCN(Cc2ccc3c(c2)OCO3)CC1	.	6.6µM	.	.	.	.
NNc1ccccc1	14!	.	/	.	.	/
NNc1n[nH]c(=S)n1N	39.7	.	.	62.7	?	.
CCOc1ccccc1CNC(=O)CCC(=O)N1Cc2ccccc2Oc2ncccc21	.	9.28µM	.	.	.	.
Cn1c(NCc2ccco2)nc2c1c(=O)n(Cc1ccc(Br)cc1)c(=O)n2C	.	/	.	.	9.3µM	.
C=CCCC(=O)N1C[C@H]2CON(C)[C@H]2C[C@H]1c1cccc(Oc2ccccc2)c1	/	/	.	/	/	/
O=C1CCCCC1C(O)(C(=O)c1ccccc1)c1ccccc1 (stereo not drawn)	/	/	.	/	/	/
COc1ccc(-n2c(N)c(C(=O)NCc3ccco3)c3nc4ccccc4nc32)cc1	.	?	.	.	?	.
Cc1[nH]c2ccccc2c1C(=O)C(=O)NCc1ccncc1	/	/	.	/	/	/
CCOc1ccc(NC(=O)CCC(=O)O)cc1	.	?	.	.	.	.
CCN(CC)C(=S)NC(=O)c1ccc(OC)c(Br)c1	.	.	.	.	?	.
Nc1nonc1-n1nnc(C(=O)N/N=C/c2ccccc2F)c1-c1cccs1	.	.	.	.	.	.
Clc1ccccc1Cn1nnc(-c2cccs2)n1	29	.	.	61	.	.
COc1cc(OC)cc(C(=O)N[C@H](C(=O)OCC(=O)N2CCN(S(=O)(=O)c3ccc(C)cc3)CC2)C(C)C)c1	/	/	.	/	/	/
CC(=O)C1=C(C)OC(N)=C(C#N)C1c1cc2cc(C)c(C)cc2nc1Cl (stereo not drawn)	31.2	.	.	+	.	.
Cn1c(=O)c2[nH]c(-c3ccccc3)c(O)c2n(C)c1=O	.	.	.	.	.	.
O=C(CCCC(=O)N(c1ccc2c(c1)OCCO2)C(C(=O)NC1CCCCC1)c1ccc(F)cc1)Nc1ccccn1 (stereo not drawn)	.	10µM	.	.	?	.
CCN(CC)c1ccc(/C=N/N2C(=O)c3ccccc3C2=O)cc1	.	.	.	.	.	.
Cc1ccc(S(=O)(=O)c2nc(N3CCOCC3)sc2Cl)cc1	.	?	.	.	?	.
C=CCNC(=O)c1ccc(-n2cccc2)cc1	30	.	.	.	.	.
CC(C)c1nc2cc(C(=O)NC(c3cccnc3)C(F)(F)F)ccc2o1 (stereo not drawn)	18	?	.	.	.	.

Assay outcomes from PubChem.
